PubChem BioAssay AID1159580 (chemical genetic matrix, 2015)
“And” between values parts separate entries of the source, which are not always exact repeats. Equal entries are not always repeated. Out of some 5,500 compounds screened, about 2,000 (36%) were called active. Inconclusive results (about 18%) are left out. Some of the results follow. A number with no mark means an inactive call. Cut-off read from the data, not from the text of the source: active = normalized growth mostly below about 0.91 (no sharp cut-off); inconclusive = no clear call, values can overlap the other calls; inactive = mostly above about 0.92.

Assay: chemical genetic growth profiling, strain panel (AID 1159580);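 note: tested at 20 µM; growth read once vehicle control cultures reached saturation at 30 °C; 1 = growth at the plate median or of vehicle wells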
Settings: S. cerevisiae deletion strains, growth OD

**Q.** For `C#CCCCCCCCCCCCC(O)CC(O)COC(C)=O` (stereo unspecified), which normalized growth (locus YAL013W, strain DEP1, stronger effect = lower value) is on record?
**A.** Its normalized growth is 0.98.

**Q.** And the normalized growth (locus YAL021C, strain ccr4, stronger effect = lower value)?
**A.** Its normalized growth is 0.766 (active).

**Q.** What about the normalized growth (locus YAL026C, strain drs2, stronger effect = lower value) of the same molecule?
**A.** The normalized growth was 0.906 (active).

**Q.** And the normalized growth (locus YAL030W, strain snc1, stronger effect = lower value)?
**A.** Its normalized growth is 0.526 (active).

**Q.** What about the normalized growth (locus YBL061C, strain skt5, stronger effect = lower value) of the same molecule?
**A.** Its normalized growth is 0.841 (active).

**Q.** And the normalized growth (locus YBR009C, strain hhf1, stronger effect = lower value)?
**A.** The normalized growth was 0.263 (active).

**Q.** What about the normalized growth (locus YBR021W, strain FUR4, stronger effect = lower value) of the same molecule?
**A.** Its normalized growth is 0.925.

**Q.** What about the normalized growth (locus YBR023C, strain chs3, stronger effect = lower value) of the same molecule?
**A.** The normalized growth was 0.756 (active).

**Q.** And the normalized growth (locus YBR171W, strain sec66, stronger effect = lower value)?
**A.** The normalized growth was 0.962.

**Q.** What about the normalized growth (locus YBR229C, strain ROT2, stronger effect = lower value) of the same molecule?
**A.** The normalized growth was 0.982.

**Q.** What about the normalized growth (locus YBR231C, strain swc5, stronger effect = lower value) of the same molecule?
**A.** Its normalized growth is 0.962.

**Q.** And the normalized growth (locus YBR279W, strain paf1, stronger effect = lower value)?
**A.** Its normalized growth is 0.87 (active).

**Q.** What about the normalized growth (locus YCL011C, strain gbp2, stronger effect = lower value) of the same molecule?
**A.** The normalized growth was 0.32 (active).

**Q.** What about the normalized growth (locus YCL016C, strain dcc1, stronger effect = lower value) of the same molecule?
**A.** Its normalized growth is 0.805 (active).

**Q.** What about the normalized growth (locus YCL029C, strain bik1, stronger effect = lower value) of the same molecule?
**A.** Its normalized growth is 0.954.

**Q.** What about the normalized growth (locus YCL069W, strain vba3, stronger effect = lower value) of the same molecule?
**A.** The normalized growth was 0.852 (active).

**Q.** What about the normalized growth (locus YCR088W, strain abp1, stronger effect = lower value) of the same molecule?
**A.** Its normalized growth is 0.947.

**Q.** And the normalized growth (locus YDL005C, strain med2, stronger effect = lower value)?
**A.** The normalized growth was 0.103 (active).

**Q.** And the normalized growth (locus YDL035C, strain GPR1, stronger effect = lower value)?
**A.** The normalized growth was 0.908.

**Q.** And the normalized growth (locus YDL040C, strain nat1, stronger effect = lower value)?
**A.** Its normalized growth is 0.973.

**Q.** And the normalized growth (locus YDL074C, strain BRE1, stronger effect = lower value)?
**A.** The normalized growth was 0.857.

**Q.** And the normalized growth (locus YDL101C, strain DUN1, stronger effect = lower value)?
**A.** Its normalized growth is 0.975.

**Q.** What about the normalized growth (locus YDL134C, strain PPH21, stronger effect = lower value) of the same molecule?
**A.** The normalized growth was 0.972.

**Q.** And the normalized growth (locus YDL185W, strain tfp1, stronger effect = lower value)?
**A.** Its normalized growth is 0.963.

**Q.** And the normalized growth (locus YDL192W, strain arf1, stronger effect = lower value)?
**A.** The normalized growth was 0.928.

**Q.** And the normalized growth (locus YDR001C, strain nth1, stronger effect = lower value)?
**A.** Its normalized growth is 0.999.

**Q.** What about the normalized growth (locus YDR069C, strain doa4, stronger effect = lower value) of the same molecule?
**A.** The normalized growth was 1.02.

**Q.** What about the normalized growth (locus YDR101C, strain arx1, stronger effect = lower value) of the same molecule?
**A.** The normalized growth was 0.916 (active).

**Q.** And the normalized growth (locus YDR137W, strain rgp1, stronger effect = lower value)?
**A.** The normalized growth was 0.63 (active).

**Q.** What about the normalized growth (locus YDR150W, strain NUM1, stronger effect = lower value) of the same molecule?
**A.** Its normalized growth is 0.992.

**Q.** And the normalized growth (locus YDR159W, strain sac3, stronger effect = lower value)?
**A.** The normalized growth was 0.289 (active).

**Q.** And the normalized growth (locus YDR162C, strain NBP2, stronger effect = lower value)?
**A.** Its normalized growth is 0.945.

**Q.** And the normalized growth (locus YDR195W, strain ref2)?
**A.** The normalized growth was 0.482 (active).

**Q.** And the normalized growth (locus YDR297W, strain sur2, stronger effect = lower value)?
**A.** Its normalized growth is 0.571 (active).

**Q.** What about the normalized growth (locus YDR318W, strain mcm21, stronger effect = lower value) of the same molecule?
**A.** Its normalized growth is 0.889 (active).

**Q.** What about the normalized growth (locus YDR334W, strain swr1, stronger effect = lower value) of the same molecule?
**A.** The normalized growth was 1.04.

**Q.** What about the normalized growth (locus YDR335W, strain msn5, stronger effect = lower value) of the same molecule?
**A.** The normalized growth was 0.913 (active).

**Q.** And the normalized growth (locus YDR388W, stronger effect = lower value)?
**A.** The normalized growth was 0.967.

**Q.** And the normalized growth (locus YDR392W, strain spt3, stronger effect = lower value)?
**A.** Its normalized growth is 0.21 (active).

**Q.** What about the normalized growth (locus YDR502C, strain sam2, stronger effect = lower value) of the same molecule?
**A.** Its normalized growth is 0.923.

**Q.** What about the normalized growth (locus YEL003W, strain gim4, stronger effect = lower value) of the same molecule?
**A.** The normalized growth was 0.376 (active).

**Q.** And the normalized growth (locus YEL037C, strain rad23, stronger effect = lower value)?
**A.** Its normalized growth is 0.997.

**Q.** What about the normalized growth (locus YEL061C, strain CIN8 (second series), stronger effect = lower value) of the same molecule?
**A.** The normalized growth was 0.872 (active).

**Q.** And the normalized growth (locus YEL061C, strain CIN8, stronger effect = lower value)?
**A.** Its normalized growth is 0.989.

**Q.** What about the normalized growth (locus YER015W, strain faa2, stronger effect = lower value) of the same molecule?
**A.** Its normalized growth is 0.714 (active).

**Q.** What about the normalized growth (locus YER016W, strain bim1, stronger effect = lower value) of the same molecule?
**A.** The normalized growth was 0.861 (active).

**Q.** What about the normalized growth (locus YER110C, stronger effect = lower value) of the same molecule?
**A.** The normalized growth was 0.965.

**Q.** And the normalized growth (locus YER111C, strain swi4, stronger effect = lower value)?
**A.** Its normalized growth is 0.927.

**Q.** What about the normalized growth (locus YER155C, strain BEM2 (second series), stronger effect = lower value) of the same molecule?
**A.** The normalized growth was 0.461 (active).

**Q.** And the normalized growth (locus YER155C, strain BEM2, stronger effect = lower value)?
**A.** Its normalized growth is 0.988.

**Q.** And the normalized growth (locus YER167W, strain BCK2, stronger effect = lower value)?
**A.** The normalized growth was 0.953.

**Q.** What about the normalized growth (locus YFR010W, strain ubp6, stronger effect = lower value) of the same molecule?
**A.** The normalized growth was 1.03.

**Q.** And the normalized growth (locus YGL078C, strain dbp3, stronger effect = lower value)?
**A.** The normalized growth was 0.881 (active).

**Q.** And the normalized growth (locus YGL086W, strain mad1, stronger effect = lower value)?
**A.** Its normalized growth is 0.91 (active).

**Q.** And the normalized growth (locus YGL167C, strain pmr1, stronger effect = lower value)?
**A.** Its normalized growth is 0.939.

**Q.** What about the normalized growth (locus YGL173C, strain kem1, stronger effect = lower value) of the same molecule?
**A.** The normalized growth was 0.539 (active).

**Q.** And the normalized growth (locus YGL227W, strain vid30, stronger effect = lower value)?
**A.** Its normalized growth is 0.72 (active).

**Q.** And the normalized growth (locus YGL240W, strain doc1, stronger effect = lower value)?
**A.** Its normalized growth is 0.727 (active).

**Q.** And the normalized growth (locus YGL248W, strain PDE1, stronger effect = lower value)?
**A.** The normalized growth was 0.976.

**Q.** What about the normalized growth (locus YGL253W, strain hxk2, stronger effect = lower value) of the same molecule?
**A.** Its normalized growth is 0.788 (active).

**Q.** What about the normalized growth (locus YGR078C, strain PAC10, stronger effect = lower value) of the same molecule?
**A.** Its normalized growth is 0.905.

**Q.** And the normalized growth (locus YGR135W, strain pre9, stronger effect = lower value)?
**A.** The normalized growth was 0.918.

**Q.** What about the normalized growth (locus YGR229C, strain SMI1, stronger effect = lower value) of the same molecule?
**A.** The normalized growth was 0.954.

**Q.** And the normalized growth (locus YGR252W, strain gcn5, stronger effect = lower value)?
**A.** Its normalized growth is 0.831.

**Q.** What about the normalized growth (locus YHR013C, strain ard1, stronger effect = lower value) of the same molecule?
**A.** Its normalized growth is 1.13.

**Q.** And the normalized growth (locus YHR027C, strain rpn1, stronger effect = lower value)?
**A.** The normalized growth was 0.82 (active).

**Q.** What about the normalized growth (locus YHR030C, strain SLT2, stronger effect = lower value) of the same molecule?
**A.** The normalized growth was 0.98 and 0.998.

**Q.** What about the normalized growth (locus YHR079C, strain IRE1 (second series), stronger effect = lower value) of the same molecule?
**A.** Its normalized growth is 0.942.

**Q.** And the normalized growth (locus YHR079C, strain IRE1, stronger effect = lower value)?
**A.** The normalized growth was 0.969.

**Q.** And the normalized growth (locus YHR094C, strain hxt1, stronger effect = lower value)?
**A.** The normalized growth was 0.97.

**Q.** And the normalized growth (locus YHR129C, strain ARP1, stronger effect = lower value)?
**A.** Its normalized growth is 0.978.

**Q.** And the normalized growth (locus YHR142W, strain chs7, stronger effect = lower value)?
**A.** Its normalized growth is 0.624 (active).

**Q.** What about the normalized growth (locus YHR200W, strain rpn10, stronger effect = lower value) of the same molecule?
**A.** Its normalized growth is 0.945.

**Q.** What about the normalized growth (locus YIL066C, strain RNR3, stronger effect = lower value) of the same molecule?
**A.** The normalized growth was 0.885.

**Q.** What about the normalized growth (locus YIL073C, strain SPO22, stronger effect = lower value) of the same molecule?
**A.** Its normalized growth is 0.917.

**Q.** What about the normalized growth (locus YIL125W, strain kgd1, stronger effect = lower value) of the same molecule?
**A.** The normalized growth was 0.965.

**Q.** What about the normalized growth (locus YIR030C, strain dcg1, stronger effect = lower value) of the same molecule?
**A.** The normalized growth was 0.962.

**Q.** What about the normalized growth (locus YJL092W, strain hpr5, stronger effect = lower value) of the same molecule?
**A.** Its normalized growth is 0.963.

**Q.** What about the normalized growth (locus YJL095W, strain BCK1 (second series), stronger effect = lower value) of the same molecule?
**A.** The normalized growth was 0.216 (active).

**Q.** What about the normalized growth (locus YJL095W, strain BCK1, stronger effect = lower value) of the same molecule?
**A.** The normalized growth was 0.935 and 1.

**Q.** What about the normalized growth (locus YJL115W, strain asf1, stronger effect = lower value) of the same molecule?
**A.** Its normalized growth is 0.975.

**Q.** What about the normalized growth (locus YJL129C, strain trk1, stronger effect = lower value) of the same molecule?
**A.** The normalized growth was 0.213 (active).

**Q.** What about the normalized growth (locus YJL134W, strain LCB3, stronger effect = lower value) of the same molecule?
**A.** The normalized growth was 0.997.

**Q.** And the normalized growth (locus YJL154C, strain vps35, stronger effect = lower value)?
**A.** Its normalized growth is 1.01.

**Q.** What about the normalized growth (locus YJL164C, strain tpk1, stronger effect = lower value) of the same molecule?
**A.** The normalized growth was 0.258 (active).

**Q.** And the normalized growth (locus YJL166W, strain qcr8, stronger effect = lower value)?
**A.** The normalized growth was 0.283 (active).

**Q.** What about the normalized growth (locus YJL168C, strain set2, stronger effect = lower value) of the same molecule?
**A.** The normalized growth was 0.966.

**Q.** What about the normalized growth (locus YJL187C, strain SWE1 (second series), stronger effect = lower value) of the same molecule?
**A.** The normalized growth was 0.954.

**Q.** What about the normalized growth (locus YJR043C, strain POL32, stronger effect = lower value) of the same molecule?
**A.** The normalized growth was 0.897.

**Q.** And the normalized growth (locus YJR066W, strain TOR1, stronger effect = lower value)?
**A.** Its normalized growth is 0.957.

**Q.** And the normalized growth (locus YJR075W, strain HOC1, stronger effect = lower value)?
**A.** The normalized growth was 0.947.
